Measured values from PubChem BioAssay (Tox21).
“And” between values parts separate entries of the source, which are not always exact repeats. Identical values can stand only once. Records with an inconclusive call do not appear. Where a call stands in place of a potency, no number is given. The source holds several records for some structures; these can differ, active in one and inactive in another. The source made the active and inactive calls. The call rests on the fitted dose curve; in most records, active means well fitted activation curve with a large enough effect in the repeat runs; inconclusive means weak or mixed curves; inactive means flat fitted curve, though single readings scatter.

assay: A CellTox Green Cytotoxicity Assay to monitor cytotoxicity in HepG2 cells - 40 hour (AID 1224879); settings: CellTox Green fluorescence; series mostly up to 76.8 µM; further: nearly all actives have a fitted effect of over 40% in size
Text: National Center for Advancing Translational Sciences [NCATS]
NIH Chemical Genomics Center [NCGC]
U.S. Environmental Protection Agency [EPA]
National Institutes of Environmental Health Sciences [NIEHS]
National Toxicology Program [NTP]
Cell-based models are critical for drug discovery. Determining the natural cytotoxic effects resulting from test compounds is an essential research activity. A CellTox Green Cytotoxicity Assay to monitor cytotoxicity in real time of continues cell culture during 40 hours of the compound treatment was used to screen Tox21 10K library compounds in HepG2 cells. CellTox Green Cytotoxicity Assay is a nonlytic, homogeneous, biofluorescent method to measure cytotoxicity in cell culture after experimental manipulation. The assay system uses a proprietary asymmetric cyanine dye that is excluded from viable cells but preferentially stains the dead cell's DNA. […] Viable cells produce no appreciable increases in fluorescence. Therefore, the fluorescence signal produced by the binding interaction with dead cell DNA is proportional to cytotoxicity.
The mixture of HepG2 cell suspension and reagents were dispensed at 600cells/6 ul/well in 1536-well tissue culture treated black solid bottom plates using a Multidrop dispenser. After the assay plates were incubated at a 37 C/5% CO2 incubator for 5 hours, 23 nL of compounds dissolved in DMSO, positive and negative controls was transferred to the assay plate by a pintool work station. The plates were incubated at 37 C for 40 hours. The fluorescence intensity were measured at 0h, 8h, 16h, 24h, 32h and 40h time points using ViewLux plate reader during compound treatment.
Potency means the concentration at half of the fitted maximal effect.

**Q.** With c1ccc2c(c1)-c1cccc3c1c-2cc1ccccc13 as the compound, how does the Potency read?
**A.** 1.91 µM (active) and inactive

**Q.** Which Potency does the source give for CCC(=O)/C=C/C1C(C)=CCCC1(C)C (stereo not given) here?
**A.** inactive

**Q.** For CCN(CC)C(=O)Nc1ccc(OCC(O)CNC(C)(C)C)c(C(C)=O)c1 (stereo not given), which Potency is on record?
**A.** inactive

**Q.** Which Potency does the source give for NC(N)=Nc1nc(CSCC/C(N)=N/S(N)(=O)=O)cs1 here?
**A.** inactive

**Q.** For NC(Cc1ccc(Cl)cc1)C(=O)O (stereo not given), which cytotoxicity increase is on record?
**A.** -9.84% [at 0.29 µM] (inactive)

**Q.** With CC(C)(C)NCC(O)c1cc(O)cc(O)c1 (stereo not given) as the compound, how does the Potency read?
**A.** inactive

**Q.** For COC(=O)c1cccc(C(=O)OC)c1, which Potency is on record?
**A.** inactive and 24.5 µM (active)

**Q.** For Nc1nc2ccccc2[nH]1, which Potency is on record?
**A.** inactive and 216 nM (active)

**Q.** Which Potency does the source give for Cc1occc(=O)c1OC(=O)C(C)C here?
**A.** inactive

**Q.** Which Potency does the source give for Cc1cccc2n[nH]nc12 here?
**A.** inactive

**Q.** With CN1C(=O)c2ccc([N+](=O)[O-])cc2C1=O as the compound, how does the Potency read?
**A.** inactive

**Q.** Which Potency does the source give for CC(C)(C)NCC(O)COc1ccccc1OCC1CCCO1 (stereo not given) here?
**A.** inactive

**Q.** Which Potency does the source give for Cc1cccc(O)c1C here?
**A.** inactive

**Q.** With NNCCc1ccccc1 as the compound, how does the Potency read?
**A.** inactive

**Q.** For CC[C@]1(O)C[C@@H]2CN(CCc3c([nH]c4ccccc34)[C@@](C(=O)OC)(c3cc4c(cc3OC)N(C)[C@H]3[C@@](O)(C(=O)OC)[C@H](OC(C)=O)[C@]5(CC)C=CCN6CC[C@]43[C@@H]65)C2)C1, which Potency is on record?
**A.** inactive

**Q.** Which Potency does the source give for CCC(CO)(CO)COCC(CC)(CO)CO here?
**A.** inactive

**Q.** For COc1ccc(CCN(C)CCCC(C#N)(c2ccc(OC)c(OC)c2)C(C)C)cc1OC (stereo not given), which Potency is on record?
**A.** 48.9 µM (active)

**Q.** Which Potency does the source give for Cc1cc(C(C)(C)C)c(O)c(C(C)(C)C)c1 here?
**A.** inactive

**Q.** For CC1=C(C=O)C(C)(C)CC=C1, which Potency is on record?
**A.** inactive

**Q.** With CCCCCCCCCCCC[N+](C)(C)C as the compound, how does the Potency read?
**A.** 43.5 µM (active) and 43.6 µM (active) and 38.9 µM (active)

**Q.** For O=C(Oc1ccccc1)c1ccccc1O, which Potency is on record?
**A.** inactive

**Q.** With O=C1CC2(CCCC2)CC(=O)N1CCCCN1CCN(c2ncccn2)CC1 as the compound, how does the Potency read?
**A.** 38.9 µM (active) and inactive

**Q.** For CCN(CC)c1ccc2c(C)cc(=O)oc2c1, which Potency is on record?
**A.** inactive

**Q.** With c1ccc2c(c1)CCCC2C1=NCCN1 (stereo not given) as the compound, how does the Potency read?
**A.** inactive

**Q.** For CCC(C)(Oc1ccc(C2(c3ccc(OC(C)(CC)C(=O)O)cc3)CCCCC2)cc1)C(=O)O (stereo not given), which Potency is on record?
**A.** inactive

**Q.** With CCc1cc(C(C)(C)C)c(O)c(C(C)(C)C)c1 as the compound, how does the Potency read?
**A.** inactive

**Q.** With Cc1cc(C2(c3cc(C)c(O)cc3C)OS(=O)(=O)c3ccccc32)c(C)cc1O as the compound, how does the Potency read?
**A.** inactive

**Q.** Which Potency does the source give for CN(C)c1ccc2nc3ccc(=[N+](C)C)cc-3sc2c1 here?
**A.** inactive

**Q.** For O=C(Cl)c1cccc(C(=O)Cl)c1, which Potency is on record?
**A.** inactive

**Q.** Which Potency does the source give for CC(C)CCCCCCc1ccc(O)cc1 here?
**A.** 14 µM (active) and 43.6 µM (active)

**Q.** With COC(=O)/C=C/c1ccccc1 as the compound, how does the Potency read?
**A.** inactive

**Q.** Which Potency does the source give for CCCN[C@H]1CCc2nc(N)sc2C1 here?
**A.** inactive

**Q.** With O=C1Nc2ccccc2C1(c1ccc(O)cc1)c1ccc(O)cc1 as the compound, how does the Potency read?
**A.** inactive

**Q.** Which Potency does the source give for CC(=O)O[C@]1(C(C)=O)CC[C@H]2[C@@H]3C[C@H](C)C4=CC(=O)CC[C@]4(C)[C@H]3CC[C@@]21C here?
**A.** inactive

**Q.** Which Potency does the source give for O=C(O)c1cccc(C(=O)O)c1 here?
**A.** inactive

**Q.** For O=C(Nc1ccccc1SSc1ccccc1NC(=O)c1ccccc1)c1ccccc1, which Potency is on record?
**A.** 49 µM (active)

**Q.** For c1cc(C(c2ccc(OCC3CO3)cc2)C(c2ccc(OCC3CO3)cc2)c2ccc(OCC3CO3)cc2)ccc1OCC1CO1 (stereo not given), which Potency is on record?
**A.** inactive

**Q.** For CCOC(=O)C(C)C(C)=O (stereo not given), which Potency is on record?
**A.** inactive

**Q.** For CCCCN(CCO)CCCC, which Potency is on record?
**A.** inactive

**Q.** For O=C(O)c1cn(-c2ccc(F)cc2)c2cc(N3CCNCC3)c(F)cc2c1=O, which Potency is on record?
**A.** inactive
